The source of these data is PubChem BioAssay (NCI).

Compounds without any hit were thinned out: in the full panel of roughly 79,000, 15% have a hit. Unmarked numbers belong to inactive results. Calls of active or inactive are those of the source. Cut-off read from the data, not from the text of the source: active = growth inhibition above about 70%; inactive = the rest.

Test [1] is described as follows: NCI Yeast Anticancer Drug Screen. Data for the rad50 strain (AID 155).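 Note: 0% = growth of vehicle-only cultures of the same strain.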 The following applies: S. cerevisiae rad50 strain growth inhibition, hits give high values. A digest of the protocol:
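Vehicle-treated cultures provide the reference for the growth inhibition reported for compound-exposed, repair-deficient yeast.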

Test [2] in a line: NCI Yeast Anticancer Drug Screen. Data for the mec2-1 strain (AID 157). The following applies: S. cerevisiae mec2-1 strain, hits give high values. Summed up: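 Cells of the genetically defined mec2-1 yeast strain are incubated with test compound. Inhibition of growth is calculated against vehicle-treated controls.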
Test [3] can be described thus: NCI Yeast Anticancer Drug Screen. Data for the sgs1 mgt1 strain (AID 161).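 Note: 0% = growth of cultures given vehicle only.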 Conditions: S. cerevisiae sgs1 mgt1 strain, hits give high values. A digest of the protocol:
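Mutant yeast exposed to compound; growth scored against vehicle-only wells.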

Test [4] can be described thus: NCI Yeast Anticancer Drug Screen. Data for the cln2 rad14 strain (AID 165).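 Note: 0% = growth equal to vehicle treated cultures.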 Conditions: S. cerevisiae cln2 rad14 strain, hits give high values. A digest of the protocol: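 The screen exposed genetically defined yeast (cln2 rad14) to test compounds and scored growth inhibition relative to vehicle-treated controls.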
Test [5] in a line: NCI Yeast Anticancer Drug Screen. Data for the bub3 strain (AID 167). The following applies: S. cerevisiae bub3 mutant strain, hits give high values. Summed up:
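Mutant yeast screening strain plus compound; vehicle-treated cultures serve as the 0% inhibition reference.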

A short description of test [6]: NCI Yeast Anticancer Drug Screen. Data for the mlh1 rad18 strain (AID 175). Conditions: S. cerevisiae mlh1 rad18 strain growth inhibition, hits give high values. Summed up:
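Compound-treated yeast growth, normalised to vehicle controls. Strain bears defined DNA repair mutations.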

Where [7] appears, read: at 5.0 µM (retest, dose inferred, filed as 0.5).
Setting [8] is: at 50.0 µM (retest, dose inferred, filed as 5.0).

`CCC(C)(O)Cc1cnccn1` (stereo not given): the growth inhibition was 3% in test [1] (setting [7]); 1% in test [1] (setting [8]); 1.75% in test [1] (at 50.0 µM); 0% in test [2] (setting [7]); 1% in test [2] (setting [8]); -2.7% in test [2] (at 50.0 µM). Also, the growth inhibition in test [3] (setting [7]) was 2%; in test [3] (setting [8]) it was -3%; in test [3] (at 50.0 µM) it was 7.25%; in test [4] (setting [7]), -1%; in test [4] (setting [8]), -2%; in test [4] (at 50.0 µM) it was 14.8%. The growth inhibition in test [5] (setting [7]) was 0%; in test [5] (setting [8]), 1%; in test [5] (at 50.0 µM), 12.1%; in test [6] (setting [7]), -10%; in test [6] (setting [8]) it was 2%; in test [6] (at 50.0 µM), 9.25%.
On to `CC(C)CCCC(C)C1CCC2C3CC=C4CC(OC(=O)Nc5ccc(S(=O)(=O)c6ccc(F)cc6)cc5)CCC4(C)C3CCC12C` (stereo not given), for which the growth inhibition in test [1] (setting [7]) is 3%; in test [1] (setting [8]) it was 2%; in test [1] (at 50.0 µM) it was 96.3% (active); in test [2] (setting [7]), 1%; in test [2] (setting [8]) it was 4%; in test [2] (at 50.0 µM) it was 98% (active). Also, the growth inhibition in test [3] (setting [7]) is 0%; in test [3] (setting [8]) it was 0%; in test [3] (at 50.0 µM) it was 97.8% (active); in test [4] (setting [7]), 3%; in test [4] (setting [8]) it was 9%; in test [4] (at 50.0 µM), 51.5%. For the same compound, the growth inhibition in test [5] (setting [7]) is 1%; in test [5] (setting [8]), -12%; in test [5] (at 50.0 µM), 96.7% (active); in test [6] (setting [7]), 4%; in test [6] (setting [8]), -6%; in test [6] (at 50.0 µM), 96.4% (active).
Regarding `CC1(Cc2ccccc2)CCCC(C=O)C1=O.[Cu+2]` (stereo not given), the growth inhibition in test [1] (setting [7]) is 1%; in test [1] (setting [8]), 98% (active); in test [1] (at 50.0 µM) it was 66.5%; in test [2] (setting [7]) it was 0%; in test [2] (setting [8]), 97% (active); in test [2] (at 50.0 µM) it was 31.5%. Moreover, the growth inhibition in test [3] (setting [7]) was -4%; in test [3] (setting [8]) it was 98% (active); in test [3] (at 50.0 µM), 94.7% (active); in test [4] (setting [7]), 0%; in test [4] (setting [8]), 92% (active); in test [4] (at 50.0 µM), -21.9%. For the same compound, the growth inhibition was -3% in test [5] (setting [7]); 96% (active) in test [5] (setting [8]); -3.85% in test [5] (at 50.0 µM); 0% in test [6] (setting [7]); 99% (active) in test [6] (setting [8]); 44.9% in test [6] (at 50.0 µM).
Take `Cc1nc(-c2ccc(N=Cc3ccc(N(CCOS(C)(=O)=O)CCOS(C)(=O)=O)cc3Cl)cc2)c(C)s1`: the growth inhibition was 1% in test [1] (setting [7]); 33% in test [1] (setting [8]); 40.1% in test [1] (at 50.0 µM); -68% in test [2] (setting [7]); -1% in test [2] (setting [8]); 13.1% in test [2] (at 50.0 µM). Moreover, the growth inhibition in test [3] (setting [7]) was 2%; in test [3] (setting [8]), 17%; in test [3] (at 50.0 µM) it was 55.3%; in test [4] (setting [7]) it was 6%; in test [4] (setting [8]), -4%; in test [4] (at 50.0 µM), -9.2%. Further, the growth inhibition in test [5] (setting [7]) was 0%; in test [5] (setting [8]), -1%; in test [5] (at 50.0 µM), -8.8%; in test [6] (setting [7]) it was 4%; in test [6] (setting [8]), 37%; in test [6] (at 50.0 µM), 73% (active).
On to `Cc1ccc2c(ccc3ccccc32)c1`, for which the growth inhibition in test [1] (setting [7]) was -23%; in test [1] (setting [8]), 42%; in test [1] (at 50.0 µM) it was 74.3% (active); in test [2] (setting [7]) it was 1%; in test [2] (setting [8]), 10%; in test [2] (at 50.0 µM), 16.4%. Further, the growth inhibition was -7% in test [3] (setting [7]); 16% in test [3] (setting [8]); 57.5% in test [3] (at 50.0 µM); -25% in test [4] (setting [7]); -12% in test [4] (setting [8]); 10.2% in test [4] (at 50.0 µM). Besides, the growth inhibition in test [5] (setting [7]) is -15%; in test [5] (setting [8]), 38%; in test [5] (at 50.0 µM), 71% (active); in test [6] (setting [7]) it was -67%; in test [6] (setting [8]) it was 39%; in test [6] (at 50.0 µM) it was 34.6%.
Take `O=P(Nc1ccccc1)(OCc1ccccc1)OCc1ccccc1`: the growth inhibition in test [1] (setting [7]) is -4%; in test [1] (setting [8]), 98% (active); in test [1] (at 50.0 µM) it was 98.5% (active); in test [2] (setting [7]), 12%; in test [2] (setting [8]), 99% (active); in test [2] (at 50.0 µM), 94.7% (active). Also, the growth inhibition in test [3] (setting [7]) is -4%; in test [3] (setting [8]), 99% (active); in test [3] (at 50.0 µM) it was 98.8% (active); in test [4] (setting [7]), 13%; in test [4] (setting [8]), 99% (active); in test [4] (at 50.0 µM), 67%. The growth inhibition was 0% in test [5] (setting [7]); 99% (active) in test [5] (setting [8]); 40.8% in test [5] (at 50.0 µM); 5% in test [6] (setting [7]); 99% (active) in test [6] (setting [8]); 99.1% (active) in test [6] (at 50.0 µM).
Consider `CCC(=O)NC1=CCC(C(C)(C)C)CC1` (stereo not given), for which the growth inhibition is 2% in test [1] (setting [7]); -4% in test [1] (setting [8]); 10.2% in test [1] (at 50.0 µM); 1% in test [2] (setting [7]); 4% in test [2] (setting [8]); -5.55% in test [2] (at 50.0 µM). Also, the growth inhibition in test [3] (setting [7]) is 1%; in test [3] (setting [8]), 4%; in test [3] (at 50.0 µM), -0.5%; in test [4] (setting [7]), 4%; in test [4] (setting [8]), -4%; in test [4] (at 50.0 µM) it was 7.9%. The growth inhibition in test [5] (setting [7]) was 9%; in test [5] (setting [8]), 18%; in test [5] (at 50.0 µM), 42.5%; in test [6] (setting [7]), 0%; in test [6] (setting [8]), -1%; in test [6] (at 50.0 µM) it was -5.45%.
On to `Cc1c2cc[n+](C)cc2c(COC2OC(CO)C(O)C2O)c2c3ccccc3n(C)c12` (stereo not given), for which the growth inhibition was 23% in test [1] (setting [7]); 44% in test [1] (setting [8]); 65% in test [1] (at 50.0 µM); 10% in test [2] (setting [7]); 10% in test [2] (setting [8]); 23.6% in test [2] (at 50.0 µM). Moreover, the growth inhibition in test [3] (setting [7]) is -12%; in test [3] (setting [8]), 23%; in test [3] (at 50.0 µM) it was 17.9%; in test [4] (setting [7]), 19%; in test [4] (setting [8]), 24%; in test [4] (at 50.0 µM), 18.1%. The growth inhibition in test [5] (setting [7]) is 12%; in test [5] (setting [8]) it was 14%; in test [5] (at 50.0 µM), 28.1%; in test [6] (setting [7]), 13%; in test [6] (setting [8]), 14%; in test [6] (at 50.0 µM) it was 23.2%.
On to `Cc1cc(-c2ccc(O)c(C)c2)ccc1O`, for which the growth inhibition is 13% in test [1] (setting [7]); 94% (active) in test [1] (setting [8]); 83% (active) in test [1] (at 50.0 µM); -15% in test [2] (setting [7]); 74% (active) in test [2] (setting [8]); 57.4% in test [2] (at 50.0 µM). Moreover, the growth inhibition in test [3] (setting [7]) was 0%; in test [3] (setting [8]) it was 78% (active); in test [3] (at 50.0 µM), 74.6% (active); in test [4] (setting [7]), 5%; in test [4] (setting [8]), 60%; in test [4] (at 50.0 µM), 51.8%. The growth inhibition in test [5] (setting [7]) was 23%; in test [5] (setting [8]), 98% (active); in test [5] (at 50.0 µM), 72.5% (active); in test [6] (setting [7]) it was 8%; in test [6] (setting [8]), 91% (active); in test [6] (at 50.0 µM), 71.5% (active).
On to `CC(C)C(CC(C)(C)C)OC(=O)Nc1cccc2ccccc12` (stereo not given), for which the growth inhibition is 0% in test [1] (setting [7]); 96% (active) in test [1] (setting [8]); 13.1% in test [1] (at 50.0 µM); -1% in test [2] (setting [7]); 98% (active) in test [2] (setting [8]); 26.4% in test [2] (at 50.0 µM). The growth inhibition in test [3] (setting [7]) is 0%; in test [3] (setting [8]), 97% (active); in test [3] (at 50.0 µM), 61.8%; in test [4] (setting [7]), -17%; in test [4] (setting [8]), 95% (active); in test [4] (at 50.0 µM), 6.15%. For the same compound, the growth inhibition in test [5] (setting [7]) was 11%; in test [5] (setting [8]) it was 96% (active); in test [5] (at 50.0 µM) it was 61.1%; in test [6] (setting [7]) it was -3%; in test [6] (setting [8]) it was 97% (active); in test [6] (at 50.0 µM) it was 58.1%.
